Most compounds without a hit are left out; they make up all but 3.9% or so of the library.
Tb PFK inh – T. brucei PFK enzyme inhibition | Potency, µM (series often up to 57.5 µM), inactives show at the highest dose activity, negative = inhibition, most hits filed as inhibitors | T. brucei PFK, ADP-Glo luminescence | AID 485367 | hit rate 0.17% among 330,000;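 note: 0% = uninhibited 1x PFK enzyme wells and -100% = no-enzyme wells; nearly all actives have a fitted effect of over 60% in size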
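In TEA buffer at pH 8.0 with 5 mM MgCl2, enzyme (1.25 nM) converted F6P (0.5 mM) and ATP (0.1 mM) for 45 min at room temperature. ADP product was read by luciferase luminescence.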
BRCA1 expr up – BRCA1 expression activation. MCF7-BRCA1-FFLuc reporter, luminescence, 48 h; response scale: scaled: vehicle 0%, 10 µM genistein 100%. Potency, µM (series often up to 46.1 µM), inactives show at the highest dose activation, usual class: activators. hit rate 1.1% among 380,000. AID 624202; note: nearly all actives have a fitted effect of over 80% in size
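Luminescence from a BRCA1-driven firefly luciferase in MCF7 cells was read after 48 h compound exposure at 37 C. Data normalized against DMSO and a 10microM genistein activation control, then curve-fitted across the titration.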
PLK1 PBD inh – PLK1 (human) polo-box domain binding inhibition; Plk1 PBD binding of FITC phosphopeptide, fluorescence polarization; hit rate 2.8% among 360,000; Potency, µM, without a hit: max response, negative = inhibition, actives largely listed as inhibitors; P53350; note: series mostly up to about 57 µM; % is set by controls: 0 for no effect and ±100 for the full control effect; nearly all actives have a fitted effect of over 65% in size
Target sequence (P53350 whole entry, looked up, the tested form may be a part): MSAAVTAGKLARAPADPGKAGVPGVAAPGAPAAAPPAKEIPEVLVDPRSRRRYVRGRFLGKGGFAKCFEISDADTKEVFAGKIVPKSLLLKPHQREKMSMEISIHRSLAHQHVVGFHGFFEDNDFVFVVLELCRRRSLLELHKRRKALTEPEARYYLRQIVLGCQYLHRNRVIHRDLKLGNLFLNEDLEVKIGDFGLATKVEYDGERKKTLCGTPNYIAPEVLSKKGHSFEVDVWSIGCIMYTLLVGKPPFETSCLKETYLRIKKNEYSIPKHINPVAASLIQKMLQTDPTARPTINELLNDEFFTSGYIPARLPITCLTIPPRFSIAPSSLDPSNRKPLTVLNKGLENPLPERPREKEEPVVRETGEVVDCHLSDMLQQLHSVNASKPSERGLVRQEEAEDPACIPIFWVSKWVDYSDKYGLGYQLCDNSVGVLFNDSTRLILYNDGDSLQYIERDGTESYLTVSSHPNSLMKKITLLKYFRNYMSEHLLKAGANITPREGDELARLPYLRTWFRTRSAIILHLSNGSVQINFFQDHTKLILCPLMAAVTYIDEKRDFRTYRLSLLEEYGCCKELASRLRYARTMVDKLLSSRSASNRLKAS
VDR inh – inhibitors of human vitamin D receptor. P11473. VDR-SRC2-3 peptide fluorescence polarization, 2 h. Potency, µM, for inactives: max response, negative = inhibition, actives largely listed as inhibitors. hit rate 0.93% among 400,000. AID 504847; note: % is set by controls: 0 for no effect and ±100 for the full control effect
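VDR–SRC2-3 interaction, FP format. Cmpds 23 nl via pintool, brief spin, 2 h ambient incubation.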
Numbers without * were called inactive; ? = inconclusive; nt = no result given; ! = a repeat was not active. Calls come from the whole dose curve; as a rule, active = well fitted curve in the direction sought with a large enough effect; inconclusive = small, poorly fitted or top-dose-only effect, or another doubt; inactive = no such curve, though single readings can be large; an effect the other way counts as inactive or inconclusive. Potency is the fitted concentration of half-maximal effect.

SMILES	Tb PFK inh	BRCA1 expr up	PLK1 PBD inh	VDR inh
CCCC1(C)Nc2ccccc2-c2nc3ccccc3n21 (stereo not given)	-3%	8.9µM*	-4%	3%
CCc1c(C)sc(NC(=O)C2CCCO2)c1C#N (stereo not given)	0%	12%	24µM*	?
c1ccc(SSc2ccccn2)nc1	nt	-28%	0.67µM*	3.2µM*
Cc1ccc(CONC(=O)c2ccc(C)cc2)cc1	0%	?	-6%	18%
Cc1cccc2cc(CN(Cc3cccnc3)C(=S)NCCCN(C)C)c(=O)[nH]c12	2%	0%	9.5µM*	?
S=c1[nH]nc(Cc2ccc(Br)cc2)n1/N=C/c1ccc(Cl)cc1	-16%	-34%	3.4µM*	79µM*
O=C(C1CC1)N(Cc1nc2ccccc2c(=O)[nH]1)Cc1cccs1	-2%	0%	15µM*	?
C/C(=N\NC(=O)c1cccs1)c1c(O)cc(C)oc1=O	-14%	3.5µM*	-8%	-15%
O=[N+]([O-])c1ccc(N2CCCCC2)nc1N1CCCCC1	3%	-11%	-7%	2%
CCOC(=O)c1c(N)sc(=S)c2c1CCC2	-1%	-38%	?	-29%
Cc1ccc(C(=O)Nc2ccccc2C(=O)N2CC(C)OC(C)C2)cc1 (stereo not given)	nt	0%	3%	nt
O=C(Nc1ccccc1)Nc1ccc2nnsc2c1	-13%	85%	30µM*	-26%
Cc1nn(-c2ccccc2)c(Cl)c1/C=N/NC(=O)c1ccco1	-3%	6.3µM*	-9%	5%
CCOC(=O)C(=Cc1ccc(OCc2ccc([N+](=O)[O-])cc2)c(OC)c1)C(=O)OCC	-6%	-97%	-4%	79µM*
O=C(Nc1ccc2c(c1)OCCO2)c1cccc(S(=O)(=O)N2CCCCC2)c1	-1%	-28%	-3%	-1%
C=CCn1c(NC(=O)c2ccc(C)cc2)nc2ccccc21	-4%	69%	-3%	4%
Cc1ccc(S(=O)(=O)N2CCN(c3nc(C(N)=O)nc4ccccc34)CC2)cc1	nt	0%	nt	-10%
O=c1c(-c2ccc(O)cc2)coc2cc(OC3OC(CO)C(O)C(O)C3O)cc(O)c12 (stereo not given)	1%	8.9µM*	-4%	-10%
CNC(CC(=O)c1ccc([N+](=O)[O-])cc1)C(Cl)(Cl)Cl (stereo not given)	-1%	-74%	2.7µM*	18µM*
Cc1ccc(/C=C2/C(=O)c3ccc(C(=O)O)cc3C2=O)o1	-19%	-7%	24µM*	1%
CCC1(c2ccccc2)C(=O)N(C(=O)OC(C)(C)C)N1C(=O)OC(C)(C)C (stereo not given)	9%	-16%	-14%	6%
COn1c(-c2ccc(Cl)cc2)nc2ncccc21	1%	7.1µM*	0%	-21%
O=C(/C=C/c1c[nH]c2ccccc12)c1ccccc1	-3%	0%	2%	-12%
COc1ccccc1NC(=O)COC(=O)Cc1c[nH]c2ccccc12	-4%	-34%	4%	2%
O=C(CCCCCN1C(=O)C2C3C=CC(C3)C2C1=O)Nc1nccs1 (stereo not given)	0%	0%	2%	-21%
SMILES	Tb PFK inh	BRCA1 expr up	PLK1 PBD inh	VDR inh
O=C(CC[C@H]1O[C@@H](n2cnc3c(NC(=O)c4ccccc4)ncnc32)[C@H](O)[C@@H]1O)NCc1nc2ccccc2[nH]1	nt	2%	-1%	nt
CCc1ccc(-c2c(C)sc(NC(C)=O)c2C(N)=O)cc1	2%	-31%	27µM*	-13%
Cc1cccc(C)c1NC(=O)C1CCCN1S(=O)(=O)c1ccc(-c2ccc(=O)[nH]n2)s1 (stereo not given)	-2%	-4%	12µM*	?
C=CCSc1nnc(N2C(=O)C(O)=C(C(=O)c3ccco3)C2c2ccccc2F)s1 (stereo not given)	-12%	18%	13µM*	-23%
CC1=CC(=O)C(C(C)C)=C/C1=C(\c1cc(C(C)C)c(OP(=O)(O)O)cc1C)c1ccccc1C(=O)O	5%	-93%	?	?
CC(C)C(=O)N1CCN(c2nc3ccc(Cl)cc3s2)CC1	0%	5µM*	-8%	-7%
COc1cc(OC)c(OC)cc1/C=C/C(=O)OCC(=O)Nc1c(C)n(C)n(-c2ccccc2)c1=O	nt	-7%	-11%	-15%
NC(=O)c1ccsc1NC(=O)CSc1ccccc1F	?	11µM*	-13%	13%
COc1cc(C)ccc1OCCOc1cc(C)ccc1Cl	-3%	21%	24µM*	-6%
COC(=O)c1ccc(C(=O)Nc2ccc(C(C)C)cc2N)cc1	1%	11µM*	30µM*	-7%
Cc1c(Cl)cccc1S(=O)(=O)N1CCC(C(=O)NNC(=O)C2CC2)CC1	0%	0%	24µM*	24%
CC(Nc1nc(=S)nc(Nc2ccc(F)cc2)[nH]1)c1ccccc1 (stereo not given)	-3%	-53%	13µM*	?
CC(Cc1n[nH]c(=S)o1)c1ccccc1 (stereo not given)	3%	-4%	24µM*	-20%
Cc1cc(/C=C2\NC(=S)N(C)C2=O)ccc1N1CCCC1	2%	5µM*	58%	-19%
O=C(Nc1ccccc1)Nc1ccc(-n2ccc(C(F)(F)F)n2)cc1	-1%	3.5µM*	6%	-17%
COc1cc2oc3cc(C#Cc4ccc(N)cc4)ccc3c(=O)c2cc1OC	nt	5%	-6%	-11%
COC(=O)c1ccccc1NC(=O)c1cnc(Nc2ccc(OC)cc2)c2ccccc12	nt	-24%	nt	3%

Screening data from PubChem BioAssay.
